# From PubChem
# Nrf2 ARE act: activators of Nrf2 (ARE) signaling; Potency, µM (titrated, usually from 46.1 µM), inactives show at the highest dose activation, most hits filed as activators; 0.31% of 410,000 active; AREc32 ARE-luciferase reporter (MCF7-derived line), luminescence, 24 h; further: potency means the concentration at half of the fitted maximal effect; % of control where 0% means no effect; nearly all actives have a fitted effect of over 65% in size
#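 Luciferase luminescence (Steady-Glo, 30 min at room temperature) served as the read-out of ARE activation in AREc32 cells treated with compounds for 24 hr at 37 deg C.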
# BRCA1 expr act: increases BRCA1 expression. MCF7-BRCA1-FFLuc reporter, luminescence, 48 h; response scale: scaled: vehicle 0%, 10 µM genistein 100%. Potency, µM (series often up to 46.1 µM), without a hit: top-dose activation, hits mostly activators. 1.1% of 380,000 active; further: potency means the concentration at half of the fitted maximal effect; nearly all actives have a fitted effect of over 80% in size
#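 First, MCF7-BRCA1-FFLuc cells (2000/well) attach for 2 h; next, compounds are pin-added and incubated 48 h at 37 °C; finally, luciferase reagent is added and luminescence read after 15 min.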
# ELG1 DNA repair: blocks ELG1-dependent DNA repair in HEK293T cells; HEK293T ELG1-luciferase reporter, luminescence, 16 h; DNA damage induced by 5-fluorouridine; Potency, µM (highest dose often 46.1 µM), for the others: at the highest dose activity change, negative = inhibition, actives largely listed as inhibitors; 2.3% of 330,000 active; further: potency means the concentration at half of the fitted maximal effect; on the % scale 0 is the no-effect control and ±100 the full control effect; nearly all actives have a fitted effect of over 55% in size
#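 Step one: seed 2,000 cells per well. Step two: pin-transfer compound or DMSO alongside 5-fluorouridine. Step three: incubate 16 hr, 37 °C, 5% CO2. Step four: add ONE-Glo, wait 30 min, read luminescence.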
# IL-2 act: activates IL-2 in a cell-based reporter assay. IL-2 activation reporter assay, cell-based qHTS; stimulated with anti-CD3/CD4/CD28 beads; in transgenic mouse T cells. activation, % (series mostly up to about 46 µM). 0.065% of 360,000 active. AID 652025; in the data active means activation above about 50%; inconclusive means mostly about 30% to 49%; further: 0% is about no effect
#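 Unstimulated transgenic mouse T cells, 750 per well, received compound and, after 60 minutes, anti-CD3/anti-CD4 bead plus anti-CD28 stimulation. EGFP and DsRed were quantified after 18 hours.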
# * marks the source's active call; other numbers are inactive results; ? = inconclusive; nt = not tested or not shown; [ ] = another dose, or the depositor's remark. Sampled rows, rich in hits. Any-hit rate of the full collection: about 3.1%. Unless noted, the call rests on the fitted dose curve; in most records, active means well fitted curve in the direction sought with a large enough effect; inconclusive means small, poorly fitted or top-dose-only effect, or another doubt; inactive means no such curve, though single readings can be large; an effect the other way counts as inactive or inconclusive.
SMILES,Nrf2 ARE act,BRCA1 expr act,ELG1 DNA repair,IL-2 act
O=c1c(-c2ccco2)[n+]([O-])c2ccccc2n1OCc1ccccc1,3.2µM*,-22%,?,-2
Cn1c(CNc2nc3ccccc3n2C)nc2ccccc21,3%,10µM*,?,-2
COc1cccc(-c2cc(C(=O)Nc3c(C)nn(Cc4ccccc4Cl)c3C)no2)c1,7%,nt,nt,nt
Cn1cnc2c(=O)oc3ccc(S(=O)(=O)N4CCN(c5cccc(C(F)(F)F)c5)CC4)cc3c21,-1%,nt,nt,nt
CCCCCCCCCCCCCCC(O)C[N+](C)(CCO)CCO (centres undefined),2%,-87%,nt,-6
CCC(O)(CC)C(=O)N(Nc1ccc(C)cc1)c1ccc(C)cc1,0%,-3%,13%,0
CC1CCc2nc3sc4c(c3c(N)c2C1)CCCC4 (centres undefined),2%,?,?,-4
CCn1cc([N+](=O)[O-])c(C(=O)Nc2ccn(Cc3ccccc3)n2)n1,0%,-6%,-8%,0
O=C(c1cccc(C(=O)N2CCN(c3ccccc3F)CC2)c1)N1CCN(c2ccccc2F)CC1,0%,3%,16µM*,0
CCOC(=O)N1CCN(C(=O)CCCn2c(=S)[nH]c3ccc(Br)cc3c2=O)CC1,-1%,-27%,23µM*,-3
Cn1cc([N+](=O)[O-])c(C(=O)Nc2ccc(-c3nc4ccccc4[nH]3)cc2)n1,?,7.9µM*,?,-2
CCOC(=O)Nc1ccc(/C=C/c2ccnc3ccccc23)cc1,nt,-39%,nt,nt
Cc1ccnc(SCC(=O)c2cc3ccccc3o2)n1,4%,8.9µM*,?,-1
CCOC(=O)C1CCCN(C(=O)CN2C(=O)/C(=C/c3ccc(OC)cc3)Oc3ccccc32)C1 (centres undefined),3%,-32%,23µM*,-5
COCCCNC(=O)CCCN1C(=O)CCn2nc(-c3cn(C)c4ccccc34)cc21,1%,nt,nt,nt
Cn1c(=O)c2c(nc(Oc3ccccc3Cl)n2Cc2ccc(C#N)cc2)n(C)c1=O,-1%,8%,nt,nt
O=C(NC1CCCC1)C1CCCN1C(=O)Nc1ccccc1 (centres undefined),0%,3%,0%,1
O=C(C[n+]1ccccc1Cl)c1ccc(I)cc1,nt,4%,nt,nt
O=S(=O)(NCC(c1ccco1)N1CCN(c2ccccc2F)CC1)c1ccc2c(c1)OCCO2 (centres undefined),1%,-51%,16µM*,-1
CCOC(=O)c1ccc(NC(=O)C2=C(C)Nc3nc(SCc4ccc(Cl)cc4)nn3C2c2ccc(C)cc2)cc1 (centres undefined),0%,nt,nt,nt
Cn1c(=O)oc2cc(S(=O)(=O)N3CCCC(C(=O)N4CC=C(c5ccccc5)CC4)C3)ccc21 (centres undefined),nt,nt,5.8µM*,nt
COc1ccc(CCNC(=O)CSc2nc(-c3ccc(F)cc3)cc(C(F)(F)F)n2)cc1OC,1%,-3%,nt,nt
O=C1CN(C(=O)c2ccc(S(=O)(=O)N3CCCC3)cc2)C(c2ccc(F)cc2)c2cc(Br)ccc2N1 (centres undefined),6%,nt,nt,nt
CCCC(=O)Nc1cccc(OCc2cc(=O)n3cccc(C)c3n2)c1,0%,nt,nt,nt
COc1ccc(C)cc1NC(=O)c1cc(S(=O)(=O)N2CCCCC2)ccc1N1CCOCC1,-1%,-30%,15µM*,-1
SMILES,Nrf2 ARE act,BRCA1 expr act,ELG1 DNA repair,IL-2 act
CC(=O)Nc1nonc1-c1nnc(SCc2ccccc2C)n1C,-1%,nt,nt,nt
CCOc1ccc(N(C)S(=O)(=O)c2ccc3[nH]cc(C(=O)NCC4CCCO4)c(=O)c3c2)cc1 (centres undefined),0%,-18%,23µM*,0
Cc1ccc2cc(CN(CCN(C)C)C(=S)Nc3ccccc3)c(=O)[nH]c2c1C,3%,-9%,9.2µM*,-4
Fc1ccccc1COc1ccc(/C=N/n2cnnc2)cc1,4%,10µM*,3%,-1
Cc1ccc(NC(=O)CN2CCN(Cc3ccccc3)CC2)c(Br)c1,3%,-32%,21µM*,0
NS(=O)(=O)c1ccc(NS(=O)(=O)c2ccc(NC(=S)Nc3ccccc3)cc2)cc1,0%,15%,15%,0
COc1ccccc1N1CCN(S(=O)(=O)CCNC(=O)CC2CCCCC2)CC1,-1%,-22%,12µM*,-1
CCOC(=O)CSc1ncnc2c1cnn2-c1ccccc1,0%,1%,10%,0
CCc1ccc2[nH]c(=O)c(CN(CCN(C)C)C(=S)NCc3ccco3)cc2c1,2%,-20%,-14%,-1
Cc1noc(C)c1CSc1nc2ccccc2nc1NS(=O)(=O)c1ccc(Cl)cc1,0%,-76%,13µM*,0
CCOC(=O)c1c(C)[nH]c(C)c1S(=O)(=O)NCC(=O)N1CCN(c2cccc(C)c2)C(C)C1 (centres undefined),0%,nt,nt,nt
